# Screens: PubChem, National Center for Advancing Translational Sciences (NCATS)
# Vif-A3G inh: blocks the Vif interaction with human APOBEC3G; HeLa A3G-eYFP + Vif (tagged APOBEC3G with the HIV-1 protein that degrades it), YFP fluorescence, overnight; actives 0.076% (n = 410,000); Potency, µM (doses to about 46.1 µM), for the others: at the highest dose activity, negative = active, usual class: inhibitors; further: potency means the concentration at half of the fitted maximal effect; on the % scale 0 is the no-effect control and ±100 the full control effect; nearly all actives have a fitted effect of over 60% in size
# Target sequence (Q9HC16 whole entry, looked up): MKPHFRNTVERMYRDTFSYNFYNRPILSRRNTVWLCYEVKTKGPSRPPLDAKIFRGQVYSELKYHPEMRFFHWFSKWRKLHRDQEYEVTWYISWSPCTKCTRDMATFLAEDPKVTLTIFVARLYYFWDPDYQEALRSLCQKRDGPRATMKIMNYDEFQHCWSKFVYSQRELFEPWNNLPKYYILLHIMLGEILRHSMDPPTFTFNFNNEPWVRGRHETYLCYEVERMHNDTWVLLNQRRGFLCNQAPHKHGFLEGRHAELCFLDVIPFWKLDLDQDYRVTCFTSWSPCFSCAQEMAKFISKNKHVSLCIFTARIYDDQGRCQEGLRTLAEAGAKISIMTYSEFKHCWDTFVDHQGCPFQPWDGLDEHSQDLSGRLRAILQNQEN
#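 HeLa cells stably expressing Vif and C-terminally eYFP-tagged A3G, seeded overnight at 37 deg C, then exposed to compound by pintool overnight at 37 deg C. Rise in yellow fluorescence (Ex 488/Em 500-530, Acumen) marks blocked Vif-driven A3G degradation.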
# Vif-APOBEC3F blk: blocks the Vif interaction with APOBEC3F | HeLa A3F-eYFP + Vif (tagged APOBEC3F with the HIV-1 protein that degrades it), YFP fluorescence increase | Potency, µM (series often up to 46.1 µM), inactives show at the highest dose activity, negative = active | actives 0.2% (n = 390,000) | AID 602313; further: potency means the concentration at half of the fitted maximal effect; % of control where 0% means no effect; nearly all actives have a fitted effect of over 65% in size
#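 Fluorescence increase (Ex 488/Em 500-530) after overnight compound treatment at 37 deg C flags inhibition of Vif-driven A3F-eYFP loss in stable HeLa A3F-eYFP/Vif cells seeded overnight beforehand.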
# SW480 rereplic: DNA re-replication induction in SW480 cells. Potency, µM (doses to about 46.1 µM), without a hit: at the highest dose re-replication activation, hits mostly activators. SW480 DNA re-replication, Hoechst DNA content imaging, 48 h. actives 1.8% (n = 340,000); further: potency means the concentration at half of the fitted maximal effect; % of control where 0% means no effect; nearly all actives have a fitted effect of over 55% in size
#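 Compounds, transferred as 23 nL by pin tool, were incubated with cells for 48 hr; DNA content per nucleus was then quantified by Hoechst staining and fluorescence plate imaging.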
# MCF10A rereplic: induces DNA re-replication in MCF 10a normal breast cells; Potency, µM (series often up to 46.1 µM), inactives show top-dose activity, positive = re-replication, usual class: activators; MCF 10A DNA re-replication, Hoechst nuclear intensity, 48 h; actives 2.9% (n = 350,000); further: potency means the concentration at half of the fitted maximal effect; % of control where 0% means no effect; nearly all actives have a fitted effect of over 50% in size
# IL1B secr inh: inhibitors of inflammasome signaling (IL-1 beta secretion) | AID 743279 | activity change, % at 57.5 µM | actives 4.7% (n = 360,000) | THP-1 LPS/ATP IL-1B secretion, AlphaLISA, 16 h; active compounds read low; in the data active means activity change below about -50%; inconclusive means mostly about -30% to -49%; further: on the % scale 0 is the no-effect control and ±100 the full control effect
#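 THP-1 cells pretreated 1 hr with compounds (up to 57.5 uM final), then stimulated with LPS (250 ng/mL final) plus ATP (1.25 mM final); secreted IL-1B measured by AlphaLISA after 16 hr, decreased signal indicating inhibition.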
# Giardia killer: kills Giardia lamblia. Giardia lamblia trophozoite viability. activity change, % at 7.66 µM, hits read low. actives 0.15% (n = 340,000); in the data active means activity change below about -80%; inconclusive means between about -30% and that limit;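 further: parasites exposed to compound for two days anaerobically before the ATP read; on the % scale 0 is the no-effect control and ±100 the full control effect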
#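 Viability, read as ATP luminescence: trophozoites at 100 cells/well, compound added, 48 hrs anaerobic at 37 deg C, then 15-30 min room-temperature development before reading.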
# * = called active by the depositor; u = inconclusive; x = not tested or not shown. The list is not random: actives were taken first. Their share in the collection is about 6.9%. Unless noted, the call rests on the fitted dose curve; in most records, active means well fitted curve in the direction sought with a large enough effect; inconclusive means small, poorly fitted or top-dose-only effect, or another doubt; inactive means no such curve, though single readings can be large; an effect the other way counts as inactive or inconclusive.
SMILES,Vif-A3G inh,Vif-APOBEC3F blk,SW480 rereplic,MCF10A rereplic,IL1B secr inh,Giardia killer
CCOC(=O)c1sc2nc(C3CC3)cc(-c3ccc(OC)cc3)c2c1N,1%,3%,6.5µM*,3.7µM*,5,10
O=S(=O)(c1cccc(C(F)(F)F)c1)N1CCC(Oc2ccc(-n3cnnn3)cc2)CC1,4%,1%,x,x,x,x
COc1cc(C(=O)Nc2nc(-c3ccc(C)cc3)cs2)ccc1OCC(=O)N1CCOCC1,-13%,3%,-88%,21%,-11,-24
O=C(O)c1cc(N/N=C/c2cccc3ccccc23)ccc1Cl,0%,7%,-1%,23µM*,18,5
O=C(CCOc1ccccc1)Nc1ccc(Cl)c(S(=O)(=O)N2CCOCC2)c1,2%,0%,0%,10%,-72*,-7
Cc1ccccc1-c1nc(S(=O)(=O)c2ccc(Cl)cc2)c(NCCN2CCOCC2)o1,2%,-17%,u,21µM*,-52*,7
C=C1C=C(C(F)F)n2ncc(C(=O)NCc3ccccc3)c2N1,0%,x,x,x,x,x
CCOC(=O)c1c(C)[nH]c(C)c1S(=O)(=O)N1CCCC(C(=O)N2CCN(c3cccc(C)c3C)CC2)C1 (centres undefined),7%,-2%,x,x,x,x
CCOc1cc(C#N)c(-n2nnc3c(sc4nc(C)cc(C)c43)c2=O)cc1OCC,2%,9%,x,x,x,x
CC(=O)N1CCN(C(=O)CNc2cc(C(F)(F)F)ccc2OCC(F)(F)F)CC1,1%,-6%,4%,23%,-57*,12
CC(CNC(=O)c1ccc(Cn2c(=O)c3cccn3c3cccnc32)cc1)c1ccccc1 (centres undefined),-13%,4%,x,x,x,x
CN=c1scc(C)n1/N=C/c1ccc(O)cc1O,-9%,3%,-5%,19%,-3,u
COc1ccc2c(c1)OC[C@H]1[C@H]2N2C(=O)CN(Cc3ccccc3)C(=O)[C@@]2(C)[C@H]1c1ccccc1,1%,-15%,5%,0%,-54*,-15
COc1ccc2cc(-c3cc(C(=O)OCC(=O)Nc4c(C)n(C)n(-c5ccccc5)c4=O)c4ccccc4n3)ccc2c1,1%,-3%,7%,u,0,-94*
O=C(O)c1cccc(NS(=O)(=O)c2ccc3c(c2)C(=O)c2ccccc2C3=O)c1,0%,0%,-4%,8%,0,-11
Clc1ccc(/C(Cc2nc3ccccc3[nH]2)=N\Nc2ccccc2)cc1,-24%,-5%,u,8%,-84*,-3
CCC(C)NC(=O)c1ccc2nc(-c3cccs3)c(-c3cccs3)nc2c1 (centres undefined),2%,x,x,x,x,28
O=S(=O)(c1ccc(Br)cc1)N1CCn2cccc2C1c1ccc(Br)cc1 (centres undefined),3%,0%,x,x,x,x
COc1cc([C@@H]2c3cc4c(cc3[C@@H](O)[C@H]3COC(=O)[C@H]23)OCO4)cc(OC)c1O[Si](C)(C)C(C)(C)C,2%,1%,-7%,u,-88*,-21
CCOC(=O)c1ccc(NC(=O)CSc2ccc3ccccc3n2)cc1,2%,-10%,x,x,x,x
CC(C)Nc1nc(N)c(C(=O)C23CC4CC(CC(C4)C2)C3)s1,0%,-7%,21%,23µM*,24,3
COc1ccc(-c2c[n+](CC(=O)OC3CC(C)CCC3C(C)C)c3n2CCC3)cc1 (centres undefined),2%,0%,-32%,0.82µM*,-74*,3
CCOC(=O)c1ccc(S(=O)(=O)N2CCC(C(=O)N3CCN(c4ccccc4OC)CC3)CC2)cc1,-9%,1%,30%,u,-85*,-4
O=C(CSc1ncn[nH]1)N1N=C2/C(=C\c3ccco3)CCCC2C1c1ccco1 (centres undefined),-2%,0%,22%,0%,-19,-1
CCN(CC)C(=O)Oc1ccc(Br)c2ccccc12,-2%,7%,u,-6%,0,8
SMILES,Vif-A3G inh,Vif-APOBEC3F blk,SW480 rereplic,MCF10A rereplic,IL1B secr inh,Giardia killer
Cc1ccc(NC(=O)C2CCN(S(=O)(=O)c3ccc4c(c3)CC(C)N4C(=O)C3CCC3)CC2)nc1 (centres undefined),5%,1%,7%,21%,-81*,14
N#CCCN(C(=O)COC(=O)c1nc(Cl)ccc1Cl)c1ccccc1,1%,-1%,1%,2%,4,-1
CCOC(=O)C1=C(C)NC(C)=C(C(=O)OCC)C1/C=C/c1ccccc1OC,-18%,-7%,23µM*,u,-21,-17
C[C@H](CO)N1C[C@H](C)[C@@H](CN(C)C(=O)Nc2ccc(C(F)(F)F)cc2)Oc2c(NC(=O)C3CCCCC3)cccc2C1=O,2%,9%,4%,-13%,-58*,24
COc1cccc(-c2nc(NCC3CCCO3)c3ccccc3n2)c1O (centres undefined),-7%,4%,-4%,u,-84*,0
COC(=O)c1c(NC(=O)c2ccccc2N(C)S(=O)(=O)c2ccccc2)sc2c1CCCC2,u,-5%,12µM*,u,20,-5
CCCC(=O)OC1=CN(Cc2ccccc2)S(=O)(=O)c2ccccc21,1%,-1%,x,x,x,x
CN(C)c1ccc(C=c2c3ccccc3n3c2cc(-c2ccc(Cl)cc2)[n+]3C)cc1,-19%,u,u,26%,-119*,32
O=C1C=C(c2ccc(Oc3ccccc3)cc2)C[C@@H](c2ccc(F)cc2)C1,-1%,0%,-6%,u,u,-10
Cn1cc(S(=O)(=O)N2CCCCC2)cc1C(=O)Nc1cccc(C#N)c1,-3%,-5%,x,x,x,x
C=C(C)COc1ccc(-c2n[nH]c(C)c2-c2ccc(OC)cc2)c(O)c1,-10%,2%,u,21µM*,-51*,7
O=C(NCCc1ccco1)C(=O)NCC1OCCCN1S(=O)(=O)c1ccc(F)cc1 (centres undefined),2%,-2%,1%,-2%,-7,16
O=C(Cc1nc2ccccc2[nH]1)c1ccc([N+](=O)[O-])cc1,-2%,0%,5%,9%,-2,-10
OC[C@@H]1O[C@](CO)(O[C@H]2O[C@H](CO)[C@@H](O)[C@H](O)[C@H]2O)[C@H](O)[C@H]1O,x,x,-3%,0%,x,x
CN1C/C(=C/c2ccncc2)C(=O)/C(=C/c2ccncc2)C1,4%,u,23µM*,u,3,10
COc1ccccc1NC(=O)C1CCN(S(=O)(=O)c2ccc3[nH]c4c(c3c2)CCCCC4)CC1,1%,4%,x,x,x,x
CC(C)c1ccc(NC(=O)CSc2nc3ccccc3nc2Cc2ccccc2)cc1,12%,-8%,x,x,x,x
CC(C)N1CCN(Cc2ccc(OCc3ccccc3)cc2)CC1CCO (centres undefined),2%,-5%,u,9%,-3,-11
Nc1nonc1C(=O)NCCNS(=O)(=O)c1ccc(Br)cc1,-6%,-19%,5%,18µM*,13,-9
Nc1nonc1-n1nnc(C(=O)N/N=C/c2cccnc2)c1CSC1=NCCS1,-9%,-13%,6%,18µM*,x,-30
Cc1cc(C(C)(C)C)oc1C(=O)N(CC(=O)NC1CCCC1)c1c(C)cccc1C,2%,-11%,-5%,-3%,-27,-5
COc1cc(NC(=O)CN2CCCN(Cc3cccc(F)c3)S2(=O)=O)cc(OC)c1,1%,-3%,x,x,x,x
COc1ccccc1/C=C/C(=O)OCC(=O)Nc1cc(C(F)(F)F)ccc1N1CCOCC1,-18%,-19%,9.2µM*,u,35,-3
Cc1nc2sc(-c3ccccc3)cc2c(=O)[nH]1,2%,-2%,u,26µM*,24,u
